Where a chain is given by its changes, count along the chain named.

Common to all, as to assay: PBM; 200 nM protein, PBS
Holding throughout (conditions): dsDNA, one strand shown

The target of assay [1] is T1, SIX6 (Homo sapiens, UniProt O95475 114-200, L167I).
T1 sequence: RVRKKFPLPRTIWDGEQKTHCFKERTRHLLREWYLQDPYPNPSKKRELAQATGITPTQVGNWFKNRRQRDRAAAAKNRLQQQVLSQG

The target of assay [2] is T2, SIX6 (Homo sapiens, UniProt O95475 114-200, L143V).
T2 sequence: T1 sequence with L30V, I54L

In assay [3] the target is T3, SIX6 (Homo sapiens, UniProt O95475 114-200, H141N).
T3 sequence: T1 sequence with H28N, I54L

The target in assay [4] is T4, SIX6 (Homo sapiens, UniProt O95475 114-200, T165P).
T4 sequence: T1 sequence with T52P, I54L

Assay [5] concerns the target T5, SIX6 (Homo sapiens, UniProt O95475 114-200, L167M).
T5 sequence: T1 sequence with I54M

The target of assay [6] is T6, SIX6 (Homo sapiens, UniProt O95475 114-200, L143M).
T6 sequence: T1 sequence with L30M, I54L

For assay [7], the target named is T7, SIX6 (Homo sapiens, UniProt O95475 114-200, L143I).
T7 sequence: T1 sequence with L30I, I54L

In assay [8] the target is T8, SIX6 (Homo sapiens, UniProt O95475 114-200, T165G).
T8 sequence: T1 sequence with T52G, I54L

For assay [9], the target named is T9, SIX6 (Homo sapiens, UniProt O95475 114-200, T139Q).
T9 sequence: T1 sequence with T26Q, I54L

The target of assay [10] is T10, SIX6 (Homo sapiens, UniProt O95475 114-200, T165A).
T10 sequence: T1 sequence with T52A, I54L

Assay [11] deals with T11, SIX6 (Homo sapiens, UniProt O95475 114-200, L167V).
T11 sequence: T1 sequence with I54V

Assay [12] has as its target T12, SIX6 (Homo sapiens, UniProt O95475 114-200).
T12 sequence: T1 sequence with I54L

Assay [13] concerns the target T13, SIX6 (Homo sapiens, UniProt O95475 114-200, T165I).
T13 sequence: T1 sequence with T52I, I54L

As to ACGATATC, the binding signal was 11.1 upbm affinity estimate (log intensity, higher = more binding, comparable within an allelic series) in [1]; 10.2 upbm affinity estimate (log intensity, higher = more binding, comparable within an allelic series) in [2]; 11.1 upbm affinity estimate (log intensity, higher = more binding, comparable within an allelic series) in [3]; 9.76 upbm affinity estimate (log intensity, higher = more binding, comparable within an allelic series) in [4]; 10.6 upbm affinity estimate (log intensity, higher = more binding, comparable within an allelic series) in assay [5]; 11 upbm affinity estimate (log intensity, higher = more binding, comparable within an allelic series) in [6]. Also, the binding signal was 10.3 upbm affinity estimate (log intensity, higher = more binding, comparable within an allelic series) in assay [7]; 11.3 upbm affinity estimate (log intensity, higher = more binding, comparable within an allelic series) in [8]; 11.2 upbm affinity estimate (log intensity, higher = more binding, comparable within an allelic series) in [9]; 11 upbm affinity estimate (log intensity, higher = more binding, comparable within an allelic series) in assay [10]; 10.9 upbm affinity estimate (log intensity, higher = more binding, comparable within an allelic series) in assay [11]; 10.9 upbm affinity estimate (log intensity, higher = more binding, comparable within an allelic series) in assay [12]. The binding signal in assay [13] was 10.8 upbm affinity estimate (log intensity, higher = more binding, comparable within an allelic series).

Consider GACGGCCC, for which the binding signal in assay [1] is 8.94 upbm affinity estimate (log intensity, higher = more binding, comparable within an allelic series); in assay [2], 8.75 upbm affinity estimate (log intensity, higher = more binding, comparable within an allelic series); in [3] it was 8.98 upbm affinity estimate (log intensity, higher = more binding, comparable within an allelic series); in assay [4] it was 8.86 upbm affinity estimate (log intensity, higher = more binding, comparable within an allelic series); in [5] it was 8.9 upbm affinity estimate (log intensity, higher = more binding, comparable within an allelic series); in [6], 8.78 upbm affinity estimate (log intensity, higher = more binding, comparable within an allelic series). Further, the binding signal was 8.82 upbm affinity estimate (log intensity, higher = more binding, comparable within an allelic series) in [7]; 9 upbm affinity estimate (log intensity, higher = more binding, comparable within an allelic series) in assay [8]; 8.92 upbm affinity estimate (log intensity, higher = more binding, comparable within an allelic series) in assay [9]; 8.88 upbm affinity estimate (log intensity, higher = more binding, comparable within an allelic series) in assay [10]; 8.84 upbm affinity estimate (log intensity, higher = more binding, comparable within an allelic series) in [11]; 8.88 upbm affinity estimate (log intensity, higher = more binding, comparable within an allelic series) in assay [12]. Moreover, the binding signal in assay [13] is 8.88 upbm affinity estimate (log intensity, higher = more binding, comparable within an allelic series).

With CAGTGGCC, the binding signal in assay [1] is 8.99 upbm affinity estimate (log intensity, higher = more binding, comparable within an allelic series); in assay [2], 8.9 upbm affinity estimate (log intensity, higher = more binding, comparable within an allelic series); in assay [3], 8.99 upbm affinity estimate (log intensity, higher = more binding, comparable within an allelic series); in [4], 9.04 upbm affinity estimate (log intensity, higher = more binding, comparable within an allelic series); in [5], 8.93 upbm affinity estimate (log intensity, higher = more binding, comparable within an allelic series); in assay [6], 8.95 upbm affinity estimate (log intensity, higher = more binding, comparable within an allelic series). Moreover, the binding signal in assay [7] is 8.95 upbm affinity estimate (log intensity, higher = more binding, comparable within an allelic series); in assay [8], 9.02 upbm affinity estimate (log intensity, higher = more binding, comparable within an allelic series); in [9] it was 8.99 upbm affinity estimate (log intensity, higher = more binding, comparable within an allelic series); in assay [10], 8.94 upbm affinity estimate (log intensity, higher = more binding, comparable within an allelic series); in assay [11], 9.05 upbm affinity estimate (log intensity, higher = more binding, comparable within an allelic series); in [12], 8.95 upbm affinity estimate (log intensity, higher = more binding, comparable within an allelic series). Moreover, in assay [13], the binding signal was 8.94 upbm affinity estimate (log intensity, higher = more binding, comparable within an allelic series).

Consider CAGCGTGC, for which the binding signal in [1] was 9.15 upbm affinity estimate (log intensity, higher = more binding, comparable within an allelic series); in [2], 9.01 upbm affinity estimate (log intensity, higher = more binding, comparable within an allelic series); in [3] it was 9.08 upbm affinity estimate (log intensity, higher = more binding, comparable within an allelic series); in assay [4], 9.06 upbm affinity estimate (log intensity, higher = more binding, comparable within an allelic series); in [5] it was 9.05 upbm affinity estimate (log intensity, higher = more binding, comparable within an allelic series); in assay [6] it was 9.23 upbm affinity estimate (log intensity, higher = more binding, comparable within an allelic series). Also, the binding signal was 9.08 upbm affinity estimate (log intensity, higher = more binding, comparable within an allelic series) in assay [7]; 9.19 upbm affinity estimate (log intensity, higher = more binding, comparable within an allelic series) in assay [8]; 9.15 upbm affinity estimate (log intensity, higher = more binding, comparable within an allelic series) in assay [9]; 9.11 upbm affinity estimate (log intensity, higher = more binding, comparable within an allelic series) in assay [10]; 9.05 upbm affinity estimate (log intensity, higher = more binding, comparable within an allelic series) in [11]; 9.14 upbm affinity estimate (log intensity, higher = more binding, comparable within an allelic series) in [12]. In addition, in assay [13], the binding signal was 9.05 upbm affinity estimate (log intensity, higher = more binding, comparable within an allelic series).

Turning to AAGTATCA, the binding signal in assay [1] is 11.3 upbm affinity estimate (log intensity, higher = more binding, comparable within an allelic series); in assay [2], 10.3 upbm affinity estimate (log intensity, higher = more binding, comparable within an allelic series); in assay [3], 11.2 upbm affinity estimate (log intensity, higher = more binding, comparable within an allelic series); in assay [4], 9.85 upbm affinity estimate (log intensity, higher = more binding, comparable within an allelic series); in assay [5] it was 10.6 upbm affinity estimate (log intensity, higher = more binding, comparable within an allelic series); in [6], 11 upbm affinity estimate (log intensity, higher = more binding, comparable within an allelic series). Further, the binding signal in assay [7] is 10.3 upbm affinity estimate (log intensity, higher = more binding, comparable within an allelic series); in assay [8], 11.2 upbm affinity estimate (log intensity, higher = more binding, comparable within an allelic series); in [9], 11.1 upbm affinity estimate (log intensity, higher = more binding, comparable within an allelic series); in assay [10], 11.2 upbm affinity estimate (log intensity, higher = more binding, comparable within an allelic series); in assay [11] it was 11 upbm affinity estimate (log intensity, higher = more binding, comparable within an allelic series); in assay [12] it was 10.9 upbm affinity estimate (log intensity, higher = more binding, comparable within an allelic series). Further, the binding signal in assay [13] was 11 upbm affinity estimate (log intensity, higher = more binding, comparable within an allelic series).

The values are drawn from article PMC11006913.
